Assay outcomes deposited in PubChem by National Center for Advancing Translational Sciences (NCATS).
Cycloheximide cs: Cycloheximide Counterscreen for Small Molecule Inhibitors of Shiga Toxin; max response, %; cell reporter, cycloheximide protein synthesis inhibition counterscreen; 300,000 tested, 12% active; in the data active = max response mostly above about 13%, no sharp cut-off; inactive = mostly below about 14%; also: read at 38.3 µM for the half of the compounds with a filed dose; 0% is about no effect
Shiga toxin inh: A qHTS for Small Molecule Inhibitors of Shiga Toxin. Vero cells, Shiga toxin protein synthesis inhibition reporter. inhibition, % at 38.7 µM. 290,000 tested, 9.2% active. AID 2315, 2010; in the data active = inhibition mostly above about 28%, no sharp cut-off; inactive = mostly below about 43%; also: 0% is about no effect
NS1 inh: qHTS Assay for Inhibitors of Influenza NS1 Protein Function; 270,000 tested, 0.4% active; Potency, µM (doses to about 46.1 µM), for the others: at the highest dose activity, positive = more growth; also: potency is read from the fitted curve at half-maximal effect; actives are rising curves; nearly all actives have a fitted effect of over 50% in size
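Compounds were scored for reversing the slow growth caused by influenza A NS1 in S. cerevisiae, measured by optical density at 600 nm. Assay medium contained 2% galactose at pH 6.0; NS1-free yeast of the same strain were the positive control.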
SARS PLP yeast: qHTS of Yeast-based Assay for SARS-CoV PLP; 330,000 tested, 0.19% active; S. cerevisiae expressing SARS-CoV PLpro, growth rescue; Potency, µM (series often up to 32.9 µM), without a hit: at the top dose activity, positive = growth rescue, usual class: activators; also: potency is read from the fitted curve at half-maximal effect; 0% is about no effect; nearly all actives have a fitted effect of over 55% in size
Tb PYK inh: qHTS of Trypanosoma Brucei Inhibitors; TbPYK enzyme, Kinase-Glo Plus ATP luminescence, 45 min; Potency, µM (highest dose often 76.8 µM), inactives show at the highest dose activity, negative = inhibition, usual class: inhibitors; 410,000 tested, 0.12% active; active = well fitted curve in the direction sought with a large enough effect; inconclusive = small, poorly fitted or top-dose-only effect, or another doubt; inactive = no such curve, though single readings can be large; an effect the other way counts as inactive or inconclusive; also: potency is read from the fitted curve at half-maximal effect; % is scaled to controls: 0 for no effect and ±100 for the full control effect; nearly all actives have a fitted effect of over 50% in size
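ADP (130 uM final) triggers the TbPYK reaction after compound addition; incubation is 45 min at room temperature. Kinase-Glo Plus is then added and luminescence imaged. Normalized data are fitted to concentration-effect curves.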
LmPK inhibitor: qHTS Assay for Inhibitors of Leishmania Mexicana Pyruvate Kinase (LmPK). Q27686. purified LmPK, Kinase-Glo ATP luminescence, 1 h. Potency, µM (top dose mostly 57.5 µM), inactives show top-dose activity change, negative = inhibition, actives largely listed as inhibitors. 290,000 tested, 0.37% active; active = well fitted curve in the direction sought with a large enough effect; inconclusive = small, poorly fitted or top-dose-only effect, or another doubt; inactive = no such curve, though single readings can be large; an effect the other way counts as inactive or inconclusive; also: potency is read from the fitted curve at half-maximal effect; % is scaled to controls: 0 for no effect and ±100 for the full control effect
Target sequence (Q27686 whole entry, looked up): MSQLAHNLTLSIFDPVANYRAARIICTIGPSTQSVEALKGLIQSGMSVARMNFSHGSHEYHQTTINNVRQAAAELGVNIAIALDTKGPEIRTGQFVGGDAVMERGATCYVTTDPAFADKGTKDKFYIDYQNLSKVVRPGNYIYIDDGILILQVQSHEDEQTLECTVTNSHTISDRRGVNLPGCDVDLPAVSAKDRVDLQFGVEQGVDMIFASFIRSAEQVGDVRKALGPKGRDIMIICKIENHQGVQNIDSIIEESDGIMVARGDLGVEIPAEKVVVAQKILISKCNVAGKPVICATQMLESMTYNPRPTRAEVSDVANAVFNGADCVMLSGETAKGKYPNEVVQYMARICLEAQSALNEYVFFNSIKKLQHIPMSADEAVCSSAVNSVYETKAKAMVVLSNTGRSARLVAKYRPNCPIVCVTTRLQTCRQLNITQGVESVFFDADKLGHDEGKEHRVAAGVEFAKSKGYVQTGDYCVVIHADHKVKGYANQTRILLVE
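Pyruvate kinase activity monitored as ATP production (luciferase luminescence). Conditions: 0.1 nM enzyme, 0.5 mM PEP, 0.1 mM ADP, 1 h, RT; normalized against uninhibited and no-enzyme wells.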
* hit, by the source's call; [ ] = dose if it differs, or a comment. Shown is part of a subset that was picked to be rich in hits. Unless noted, calls follow the shape of the full dose curve.

`COC(=O)Cn1nnc(-c2cccc(OC)c2)n1` gave Cycloheximide cs 21.9*, Shiga toxin inh 65.4*, NS1 inh -4.0%, SARS PLP yeast 0.7%, Tb PYK inh 8.1% and LmPK inhibitor -12.1%.
For CC(=O)/C(N=Nc1ccc2c(c1)OCO2)=C(\C)O the results were Cycloheximide cs 73.9*, Shiga toxin inh 107.8*, NS1 inh 16.3%, SARS PLP yeast -2.2%, Tb PYK inh -1.9% and LmPK inhibitor -24.9%.
`O=C(Nc1ccccc1)c1ccccc1N=Cc1ccccc1O` gave Cycloheximide cs 47.2*, Shiga toxin inh active, NS1 inh 0.5%, SARS PLP yeast -24.4%, Tb PYK inh -18.1% and LmPK inhibitor -1.7%.
For CCOc1ccc(Nc2nc(Cc3nnc(SCC(=O)c4ccc(C)c(C)c4)o3)cs2)cc1 the results were Cycloheximide cs 20.6*, Shiga toxin inh 35.5, NS1 inh 1.9%, SARS PLP yeast -4.1%, Tb PYK inh -7.1% and LmPK inhibitor 13.6%.
`CCCOc1ccc(-c2c(=O)n(OCC(=O)OCC)c3ccccc3[n+]2[O-])cc1` gave Cycloheximide cs 39.3*, Shiga toxin inh 59.1*, NS1 inh -2.9%, SARS PLP yeast -3.3%, Tb PYK inh -1.2% and LmPK inhibitor 0.4%.
For CC1CCCN(C(=O)CSc2nnc(-c3cccs3)o2)C1 (centres undefined) the results were Cycloheximide cs 39.0*, Shiga toxin inh 63.9*, NS1 inh -2.8%, SARS PLP yeast -1.6%, Tb PYK inh -2.3% and LmPK inhibitor 0.0%.
Screening COc1ccc(-c2nc3c(c4c2C[C@H](c2ccccc2)OC4)CN(C(=O)NCCc2c[nH]c4ccccc24)CC3)c(C)c1 returned LmPK inhibitor -10.0%[11.5 µM].
Cn1ccnc1Sc1nc2ccccc2nc1NS(=O)(=O)c1ccccc1 was read as Cycloheximide cs 55.6*, Shiga toxin inh 102.5*, NS1 inh 3.0%, SARS PLP yeast 14.7%, Tb PYK inh 7.6% and LmPK inhibitor 7.0%.
Screening O=C(c1ccccc1Cl)N1CCN(CCc2ccccn2)CC1 returned Tb PYK inh 3.4%.
Cc1ccc(S(=O)(=O)/N=C2\C=C(NS(=O)(=O)c3ccccc3)C(=O)c3ccccc32)c(C)c1 was read as Tb PYK inh -21.6%.
Screening C[C@@H]1CN([C@H](C)CO)C(=O)CCCn2nncc2CO[C@H]1CN(C)S(=O)(=O)c1ccc(Oc2ccccc2)cc1 returned Tb PYK inh -5.0%.
N/C(=N\OC(=O)COc1ccc2ccccc2c1)c1ccncc1 was read as Cycloheximide cs 30.5*, Shiga toxin inh 34.4*, NS1 inh -2.3%, SARS PLP yeast -3.8%, Tb PYK inh 2.2% and LmPK inhibitor 1.8%.
Screening CCOC(=O)C(=Cc1ccc(N(C)C)cc1)C(=O)c1ccccc1 returned Tb PYK inh -2.0%.
For Clc1ccc(N=c2ssnc2Cl)nc1 the results were Cycloheximide cs -2.8, Shiga toxin inh -2.5, NS1 inh 0.3%, SARS PLP yeast 1.2%, Tb PYK inh inconclusive and LmPK inhibitor 1.8%.
For Cc1ccc(-c2nn(-c3ccccc3)cc2C(=O)N2CCN(c3ccccn3)CC2)cc1 the results were Cycloheximide cs 32.6, Shiga toxin inh 42.2*, SARS PLP yeast -0.2%, Tb PYK inh 4.7% and LmPK inhibitor 11.4%.
`CCCCOc1ccc(C2CC(=O)NC2=O)cc1` (centres undefined) gave Cycloheximide cs 35.7*, Shiga toxin inh 66.6*, NS1 inh -1.6%, SARS PLP yeast -9.1%, Tb PYK inh 4.8% and LmPK inhibitor -1.3%.
`CCn1c(NCc2cccc(Cl)c2)nc2ccccc21` gave Tb PYK inh 0.7%.
For Cc1ccc(CC(NC(=O)C2CCCCC2)C(=O)O)cc1 (centres undefined) the results were SARS PLP yeast 18.2% and Tb PYK inh -2.2%.
Cc1ccc(NC(=O)c2ccc([N+](=O)[O-])o2)c(C)c1 was read as Cycloheximide cs 37.7*, Shiga toxin inh 79.5*, NS1 inh -6.7%, SARS PLP yeast -0.9%, Tb PYK inh 0.5% and LmPK inhibitor -0.7%.
Screening Cc1nn(CC(=O)N2CCCc3ccccc32)c(C)c1[N+](=O)[O-] returned Cycloheximide cs 27.6*, Shiga toxin inh 31.3, NS1 inh -2.3%, SARS PLP yeast -0.3%, Tb PYK inh 2.7% and LmPK inhibitor 0.5%.
O=C1CC(c2ccc(F)cc2)Sc2nc(-c3ccccc3)c(-c3ccccc3)n21 (centres undefined) was read as Cycloheximide cs -5.1, Shiga toxin inh -14.0, NS1 inh 0.3%, SARS PLP yeast -13.8%, Tb PYK inh -12.7% and LmPK inhibitor 1.4%.
`O=C(N1CCOCC1)N1CCN(c2nc(-c3ccc(F)cc3)cs2)CC1` gave Cycloheximide cs 10.2, Shiga toxin inh -3.4, NS1 inh 2.2%, SARS PLP yeast -3.7%, Tb PYK inh 7.3% and LmPK inhibitor 0.1%.
O=C(CCNS(=O)(=O)c1ccc2c(c1)CCC(=O)N2)Nc1ccc2c(c1)OCCO2 was read as Cycloheximide cs 29.4*, Shiga toxin inh 55.6*, NS1 inh 0.2%, SARS PLP yeast -3.6%, Tb PYK inh -7.4% and LmPK inhibitor 2.0%.
For CCOc1ccc(CNC(=O)c2cnc3sc(N4CCOCC4)nn3c2=O)cc1OC the results were Tb PYK inh 4.0%.
Screening COc1cc(/C=N/NC(=S)Nc2cccc(C(=O)O)c2)cc(OC)c1OC returned Cycloheximide cs 5.9, Shiga toxin inh -2.1, NS1 inh 2.9%, SARS PLP yeast 16.8%, Tb PYK inh -13.1% and LmPK inhibitor 0.8%.
CC(C)(C)C(=O)N/C(N)=N/c1nc2ccccc2o1 was read as Cycloheximide cs 49.6*, Shiga toxin inh 71.1*, NS1 inh -2.0%, SARS PLP yeast -1.7%, Tb PYK inh 6.8% and LmPK inhibitor 2.9%.
For CCn1c(/C=N/c2nc3ccccc3n2C)nc2ccccc21 the results were Cycloheximide cs 12.9*, Shiga toxin inh 23.8, NS1 inh -5.2%, SARS PLP yeast -6.9%, Tb PYK inh -4.8% and LmPK inhibitor -9.0%.
